How the values were obtained:
Assay in all cases: growth AUC relative to DMSO control (median of replicates) (fraction); higher = more growth (less inhibition), active = hit call of the paper
Details in all cases: 20 µM; 24 h;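 active = AUC reduced over 20% with Padj below 0.05 in at least 2 of 3 replicates; inactive = otherwise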
Akkermansia muciniphila = test system: Akkermansia muciniphila
Procedure, shortened: (§1)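 OD600 was recorded every hour for 24 h in anaerobic monocultures of gut bacteria kept at 37 °C in mGAM, seeded at OD600 0.05 and given 20 µM compound in 1% DMSO. The area under each growth curve was scaled to the plate median of solvent-only wells, or to row and column medians for the industrial chemical plate. Before this step, the minimum OD was set to 0. Reported values are medians of three biological replicates run on separate days.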

Bacteroides caccae = test system: Bacteroides caccae
Procedure, shortened: as §1

Bacteroides clarus = test system: Bacteroides clarus
Procedure, shortened: as §1

Bacteroides dorei = test system: Bacteroides dorei
Procedure, shortened: as §1

Bacteroides stercoris = test system: Bacteroides stercoris
Procedure, shortened: as §1

[1] = test system: Bacteroides thetaiotaomicron
Procedure, shortened: as §1

Bacteroides uniformis = test system: Bacteroides uniformis
Procedure, shortened: as §1

[2] = test system: Bifidobacterium longum subsp. longum
Procedure, shortened: as §1

Clostridium difficile = test system: Clostridium difficile
Procedure, shortened: as §1

Collinsella aerofaciens = test system: Collinsella aerofaciens
Procedure, shortened: as §1

Measured: growth AUC

CNC(=O)N(C)c1nc2ccccc2s1
inactive: Akkermansia muciniphila 0.902 | Bacteroides caccae 1.02 | Bacteroides clarus 0.991 | Bacteroides dorei 1 | Bacteroides stercoris 0.998 | [1] 0.999 | Bacteroides uniformis 0.991 | [2] 0.936 | Clostridium difficile 0.978 | Collinsella aerofaciens 0.995

COP(=O)(OC)C(O)C(Cl)(Cl)Cl (stereo not given)
inactive: Akkermansia muciniphila 0.955 | Bacteroides caccae 1.04 | Bacteroides clarus 1.01 | Bacteroides dorei 1 | Bacteroides stercoris 1.01 | [1] 1.01 | Bacteroides uniformis 1.02 | [2] 1.02 | Clostridium difficile 1 | Collinsella aerofaciens 1.01

Oc1ccc(Cl)cc1Cl
inactive: Akkermansia muciniphila 1.15 | Bacteroides caccae 0.802 | Bacteroides clarus 0.979 | Bacteroides dorei 0.893 | Bacteroides stercoris 0.938 | [1] 0.936 | Bacteroides uniformis 0.913 | [2] 1.05 | Clostridium difficile 0.946 | Collinsella aerofaciens 0.909

C=CCC1=C(C)C(OC(=O)C2C(C=C(C)C)C2(C)C)CC1=O (stereo not given)
inactive: Akkermansia muciniphila 1.05 | Bacteroides caccae 0.994 | Bacteroides clarus 1 | Bacteroides dorei 0.97 | Bacteroides stercoris 0.832 | [1] 0.968 | Bacteroides uniformis 0.98 | [2] 0.963 | Clostridium difficile 1 | Collinsella aerofaciens 0.957

CN(C)c1nc(=O)n(C2CCCCC2)c(=O)n1C
inactive: Akkermansia muciniphila 0.966 | Bacteroides caccae 1.03 | Bacteroides clarus 0.985 | Bacteroides dorei 1 | Bacteroides stercoris 1.07 | [1] 1.05 | Bacteroides uniformis 1.01 | [2] 1.01 | Clostridium difficile 1.02 | Collinsella aerofaciens 1.01

O=[N+]([O-])c1c(Cl)c(Cl)cc(Cl)c1Cl
inactive: Akkermansia muciniphila 1.02 | Bacteroides caccae 0.973 | Bacteroides clarus 1.01 | Bacteroides dorei 1.01 | Bacteroides stercoris 1.19 | [1] 1.04 | Bacteroides uniformis 0.992 | [2] 0.98 | Clostridium difficile 1.02 | Collinsella aerofaciens 1.05
